PubChem BioAssay AID686979 (National Center for Advancing Translational Sciences (NCATS), 2013)
“And” between values parts separate entries of the source, which are not always exact repeats. Identical values can stand only once. Hit rate of the full screen: of about 420,000 compounds, about 50,000 (12%) were called active. Inconclusive results (about 26%) are left out. This is one part of a sample in which actives are shown more often than they occur. Calls come from the whole dose curve; as a rule, active = well fitted inhibition curve with a large enough effect; inconclusive = small, poorly fitted or top-dose-only effect; inactive = flat fitted curve, though single readings scatter. A structure can be active in one record and inactive in another.

assay: qHTS for Inhibitors of human tyrosyl-DNA phosphodiesterase 1 (TDP1): qHTS in cells in presence of CPT; details: chicken DT40 Tdp1-/-;hTDP1 cells + 20 nM CPT, ATP luminescence, 48 h; series mostly up to 46.2 µM; activity change, negative = growth inhibition: at the top concentration; note: nearly all actives have a fitted effect of over 55% in size
Procedure, shortened: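 Chicken DT40 Tdp1-/- cells complemented with human TDP1, 400 cells/well, exposed to compounds plus 20 nM camptothecin for at least 48 h at 37 C; viability read as ATP content by CellTiter-Glo luminescence.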
% is set by controls: 0 for no effect and ±100 for the full control effect; potency is the fitted concentration of half-maximal effect.

| SMILES | activity change, negative = growth inhibition | Potency |
| --- | --- | --- |
| COc1ccc(CCNC(=O)CN2CCC(n3nnc4cc(F)ccc43)CC2)cc1OC | 1.72% (inactive) |  |
| COc1ccc(C(=O)OC(C)C(=O)NC2CCCC2)cc1S(=O)(=O)N1CCOCC1 (stereo not given) | -15.1% (inactive) |  |
| CC(C)c1ccc(S(=O)(=O)N2CCC3(CC2)OCCO3)cc1 | -2.81% (inactive) |  |
| COc1ccc(CNS(=O)(=O)c2cc(-c3cc(C)no3)ccc2C(C)C)cc1 |  | 0.92 µM (active) |
| CCOc1ccc(CNC(=O)Cn2cc3c(n2)-c2c(oc(C(=O)N4CCCC4)c2C)CC3)cc1 |  | 29.1 µM (active) |
| Cc1c(Cl)c([N+](=O)[O-])nn1CC(=O)NCCCN1CCOCC1 | 24.4% (inactive) |  |
| Brc1ccc(/C=N/N2CCN(C3c4ccccc4-c4ccccc43)CC2)s1 | -7.72% (inactive) |  |
| CN(CC(=O)Nc1ccc(C(N)=O)cc1)S(=O)(=O)c1ccc2c(c1)OCCO2 | -20.2% (inactive) |  |
| COc1cccc(/C=C2\Sc3ccc(C(=O)NCC4CCCO4)cc3N(C)C2=O)c1 (stereo not given) |  | 18.4 µM (active) |
| COc1ccc(C(=O)O)cc1S(=O)(=O)NCc1cccnc1 | -2.76% (inactive) |  |
| CC(C)c1ccc(NC(=O)COC(=O)c2ccc(CN3CCCC3=O)cc2)cc1 | -5% (inactive) |  |
| Nc1ccc(-n2nncc2-c2ccco2)cc1 | -18.1% (inactive) |  |
| CCOc1cc(/C=N/O)ccc1OCc1ccccc1F | 2.25% (inactive) |  |
| CCOc1ccc(C(=O)N2CCN(CCc3ccccn3)CC2)cc1 | -1.49% (inactive) |  |
| COc1ccc(S(=O)(=O)N2CCOCC2)cc1NC(=O)CSc1ncnc2ccccc12 | 0.923% (inactive) |  |
| CCN(CC(=O)NC(C)C)C(=O)c1cc(S(=O)(=O)N2CCCCC2)ccc1N1CCCCC1 | 0.72% (inactive) |  |
| COc1ccc(/C=C(\C#N)C(=O)OCC(=O)N(C)C2CCS(=O)(=O)C2)cc1 (stereo not given) | 19.1% (inactive) |  |
| O=C(N/N=C/c1ccc([N+](=O)[O-])cc1)C(=O)N1CCCC1 | -9.59% (inactive) |  |
| CCCCN(CC)C(=S)Nc1ccc2nc3n(c(=O)c2c1)CCCCC3 | -21.8% (inactive) |  |
| CCOc1ccc(CNC(=O)c2cc(-c3ccc(Cl)s3)nc3ccccc23)cc1 |  | 20.6 µM (active) |
| CC1(C(=O)Nc2ccc3c(c2)OCCO3)CN(S(C)(=O)=O)CC(=O)N1Cc1cccc(F)c1 (stereo not given) | -19.9% (inactive) |  |
| O=C(N=C1SC2CS(=O)(=O)CC2N1Cc1ccccc1)c1ccccc1 (stereo not given) | -29.9% (inactive) |  |
| Cc1cc(C(=O)O)ccc1[N+](=O)[O-] | -11.6% (inactive) |  |
| O=C(COC(=O)c1ccc(Br)o1)NC12CC3CC(CC(C3)C1)C2 | 6.98% (inactive) |  |
| CC1OC(OCC2OC(Oc3c(-c4ccc(O)c(O)c4)oc4cc(O)cc(O)c4c3=O)C(O)C(O)C2O)[C@@H](O)C(O)C1O (stereo not given in full) | 17.3% (inactive) |  |
| Nc1ccc(C(=O)OCC(=O)NC2CCS(=O)(=O)C2)cc1[N+](=O)[O-] (stereo not given) | -10.4% (inactive) |  |
| Nc1ccccc1N |  | inactive and 4.86 µM (active) |

| SMILES | activity change, negative = growth inhibition | Potency |
| --- | --- | --- |
| COc1cccc(OCC(=O)NNC(=O)c2cnccn2)c1 | -1.97% (inactive) |  |
| CNC(=S)NNC(=O)c1oc2nc(-c3ccccc3)cc(-c3ccco3)c2c1N | -5.83% (inactive) |  |
| Cc1cccc(NC(=O)C2CCCN2S(=O)(=O)c2cccc3nsnc23)c1C (stereo not given) | -20.7% (inactive) |  |
| Cc1ccccc1CNC(=O)CCCn1nc(C)c2sc3ccccc3c2c1=O |  | 18.4 µM (active) |
| CCOC(=O)N1CCC(=NNC(N)=O)CC1 | 17.9% (inactive) |  |
| CC(=O)Oc1c2c(c3c(c1CC=C(C)C)O[C@@]14C(=CC5CC1C(C)(C)OC4(C/C=C(\C)C(=O)O)C5=O)C3=O)OC(C)(CCC=C(C)C)C=C2 (stereo not given in full) |  | 2.91 µM (active) |
| O=c1oc2ccccc2cc1-c1csc(Nc2ccc(O)cc2)n1 |  | 9.2 µM (active) |
| COc1ccc(C(CNC(=O)CSc2ccccc2)N2CCOCC2)cc1 (stereo not given) | -14.8% (inactive) |  |
| Cc1ccc(N(C(=O)c2ccc(CN3CCOCC3)o2)C(C(=O)NCCC(C)C)c2cccs2)c(C)c1 (stereo not given) | 11.6% (inactive) |  |
| NS(=O)(=O)c1ccc(N=Cc2ccc(Br)s2)cc1 | -6.56% (inactive) |  |
| Cc1ccc(N(CC(=O)NCc2ccc(Cl)cc2)S(=O)(=O)N(C)C)cc1 | -2.04% (inactive) |  |
| CCOc1ccc(-c2noc(CCC(=O)NC3CCCC3)n2)cc1OC | 3.5% (inactive) |  |
| COc1cc(/C=N/n2c(C)n[nH]c2=S)ccc1OCc1ccccc1 | -11.3% (inactive) |  |
| COc1ccc(Cn2c(=O)cc(C)[nH]c2=S)cc1 | 5.33% (inactive) |  |
| FC(F)(F)c1ccccc1-c1cc(NCc2ccccc2)ncn1 |  | 7.31 µM (active) |
| O=C(NCCN1CCOCC1)c1cnn(-c2nccc(-c3cccs3)n2)c1C1CC1 | 2.01% (inactive) |  |
| COc1ccc(CCNC(=S)N2CCN(S(=O)(=O)c3ccc(Cl)cc3)CC2)cc1 | -3.02% (inactive) |  |
| CCOC(=O)C1=C(c2ccccc2)O/C(=C(/C(=O)OC)C(F)(F)F)S1 | -15.8% (inactive) |  |
| CCc1ccc(NC(=O)Cn2nnc(C(=O)NCc3ccc(OC)cc3)c2N)cc1 | -1.18% (inactive) |  |
| Cn1c(=O)c2c(nc(SCCNS(=O)(=O)c3ccccc3)n2C)n(C)c1=O | -26.8% (inactive) |  |
| CC(=O)Oc1cccc(C(=O)Nc2ccccc2NC(=O)c2cccc(OC(C)=O)c2)c1 | -13.8% (inactive) |  |
| CCCOc1ccc(/C(O)=C2/C(=O)C(=O)N(CCN(C)C)C2c2ccc(OC)c(OC)c2)cc1 (stereo not given) | -7.9% (inactive) |  |
| CSc1ncccc1C(=O)OCc1ccc(Br)cc1 |  | inactive |
| CC1C(=O)N(Cc2cn(CC3CCCCC3)nn2)CCS(=O)(=O)N1Cc1ccc(-c2cccc(N(C)C)c2)cc1 (stereo not given) |  | 4.61 µM (active) |
| COc1ccc(NC(=O)C(c2ccccc2)N2Cc3ccccc3C2=O)cc1 (stereo not given) | -17.9% (inactive) |  |
| Cc1ccc(C(=O)NCCNC(=O)c2cnccn2)cc1 | 8.28% (inactive) |  |
| O=C(CN1CCN(S(=O)(=O)c2cc(Cl)ccc2Cl)CC1)c1ccc(O)c(O)c1 |  | 9.2 µM (active) |

| SMILES | activity change, negative = growth inhibition | Potency |
| --- | --- | --- |
| CCN1CCN(CCNC(=O)c2ccc3c(c2)NC(=O)/C(=C\c2cccc(Cl)c2)S3)CC1 |  | 23.1 µM (active) |
| Cc1sc2ncn(CC(=O)NCCCC(=O)NCc3ccc(F)cc3)c(=O)c2c1C | 1.23% (inactive) |  |
| OCC[C@H]1C[C@@H](O)[C@H](O)[C@]2(OCCCc3ccccc32)O1 | -25.4% (inactive) |  |
| CN(CC(=O)Nc1c(Cl)cccc1Cl)C(=O)CNC(=O)C1CCCCC1 | -1.71% (inactive) |  |
| CC(=O)Nn1cc2c(=O)n(C)c(=O)n(C)c2c1 | 9.83% (inactive) |  |
| COc1cccc2[nH]c(C(=O)NCCc3ccccc3)cc12 | -1.97% (inactive) |  |
| Cc1ccc2nc(COc3cccc(NC(=O)Nc4ccc(C)c(Cl)c4)c3)cc(=O)n2c1 | -18.2% (inactive) |  |
| O=C1CC(c2ccccc2)C(=O)N2C(=O)CC(c3ccccc3)C(=O)N12 (stereo not given) | 22.6% (inactive) |  |
| Cc1ccc(-n2nc(C)c(C(=O)O)c2-n2cccc2)cc1 | -5.51% (inactive) |  |
| CN1CCN(C(=O)c2ccc(-c3cc4nc(NCc5cccnc5)n(C)c(=O)c4s3)cc2)CC1 | 3.92% (inactive) |  |
| COC(C[C@H](O)CC(=O)[C@@H](C)OCc1ccccc1)OC | -0.491% (inactive) |  |
| Cc1c(Cl)cccc1NC(=O)[C@@]1(CC(=O)O)CC(/C=C/c2ccccc2)=NO1 | 3.33% (inactive) |  |
| COc1cccc(N2CC(C(=O)NCc3n[nH]c(=O)c4ccccc34)CC2=O)c1 (stereo not given) | -27.9% (inactive) |  |
| CC(C)(C)C(=O)Cn1c(NCCO)nc2ccccc21 | -3.07% (inactive) |  |
| Cc1cccc(-n2ncc(Cl)c(Cl)c2=O)c1 |  | 5.17 µM (active) |
| CC(C)c1ccc(C(=O)NCCCc2ccccc2)cc1 | -11.7% (inactive) |  |
| NS(=O)(=O)c1ccc2nc(NC(=O)CS(=O)(=O)c3ccc(F)cc3)sc2c1 | 12.2% (inactive) |  |
| Cn1c(CNC(=O)C(C)(C)C)nc2ccccc21 | 6.61% (inactive) |  |
| COc1ccc(NS(=O)(=O)c2ccc(N3CCOCC3)c(NC(=O)/C=C/C(=O)O)c2)cc1 | -24.2% (inactive) |  |
| CN(C(=O)CSc1nnc(-c2ccc(C(C)(C)C)cc2)n1C)C1CCS(=O)(=O)C1 (stereo not given) | -26.7% (inactive) |  |
| CSc1cccc(NC(=O)CSc2ccccc2)c1 | -0.186% (inactive) |  |
| Cc1cc2ccccc2n1CCNC(=O)c1ccc(F)cc1 |  | 14.6 µM (active) |
| c1ccc(-c2noc(-c3cccs3)n2)nc1 |  | 8.2 µM (active) |
| O=C(c1ccco1)N1CCN(C(=O)C2CCCN(S(=O)(=O)c3cccc4nsnc34)C2)CC1 (stereo not given) | -28% (inactive) |  |
| CC(=O)Nc1ccc(NC(=O)CN2C(=O)COc3ccc(S(=O)(=O)N4CCCCC4)cc32)cc1 | 1.6% (inactive) |  |
| Cc1cc(-c2ccc(S(=O)(=O)N3CCc4ccccc4C3)s2)on1 | -7.71% (inactive) |  |
| COc1cc(OC)cc(-c2c(-c3cccs3)c3cc(-c4ccc(OC)nc4)ccc3n2C)c1 |  | 20.6 µM (active) |

| SMILES | activity change, negative = growth inhibition | Potency |
| --- | --- | --- |
| CCOc1ccc(OCC)c(NC(=O)CCS(=O)(=O)c2ccc(C)cc2)c1 | -26.2% (inactive) |  |
| O=C(Nc1ccc(Cl)cc1)c1csc([C@@H]2O[C@H](CO)[C@H](O)[C@H](O)[C@H]2O)n1 | -10.8% (inactive) |  |
| O=C(Nc1ccccc1Cl)N1CCC(CN2CCCC2)CC1 | -3.55% (inactive) |  |
| O=C(NCCCO)/C(=C\C=C\c1ccccc1)NC(=O)c1ccccc1Cl | -12.1% (inactive) |  |
| CS(=O)(=O)Nc1cccc(-c2cn3ccccc3n2)c1 | -27.7% (inactive) |  |
| O=C1/C(=C/c2ccc3c(c2)OCO3)Oc2cc(OCC(=O)N3CC(O)C[C@H]3C(=O)O)ccc21 (stereo not given in full) | -3.66% (inactive) |  |
| Cc1ccc(C(=O)NNC2=Nc3cc([N+](=O)[O-])ccc3OC2)cc1 | -2.68% (inactive) |  |
| Nc1ncnc2c1ncn2[C@@H]1O[C@H](C(=O)N2CCCN(Cc3ccccc3F)CC2)[C@@H](O)[C@H]1O | -1.31% (inactive) |  |
| COc1cccc(CNC(=O)CCCC(=O)Nc2cccc([N+](=O)[O-])c2)c1 | -19.6% (inactive) |  |
| Cc1nnc(SC(C)C(=O)c2c[nH]c3ccccc23)n1C1CC1 (stereo not given) | -7.04% (inactive) |  |
| COc1ccccc1N(C)S(=O)(=O)c1ccc(C(=O)NC2CCCCCC2)cc1 |  | 23.1 µM (active) |
| COCCN(C(=O)CCC(=O)Nc1nccs1)C(C(=O)NCCC(C)C)c1ccc(F)cc1 (stereo not given) | 8.82% (inactive) |  |
| O=C(CNC(=O)c1cc(S(=O)(=O)N2CCOCC2)ccc1N1CCCC1)Nc1ccc(F)c(F)c1 | -27.5% (inactive) |  |
| O=C(c1ccc2c(=O)n(Cc3ccco3)c(=S)[nH]c2c1)N1CCCC1 | -22.9% (inactive) |  |
| CC(C)(C)Nc1nc(-c2ccccn2)nc2ccccc12 |  | 4.61 µM (active) |
| CC1(C)O[C@@H]2CC3C4C[C@H](F)C5=CC(=O)C=CC5(C)C4C(O)CC3(C)[C@]2(C(=O)CO)O1 (stereo not given in full) | -14.3% (inactive) |  |
| Cc1ccc(NC(=O)[C@H](Cc2ccccc2)NC(=O)CC[C@H]2O[C@@H](n3ccc(=O)[nH]c3=O)[C@H](O)[C@@H]2O)cc1C | -6.82% (inactive) |  |
| CCCCC(NS(=O)(=O)c1ccc(C)cc1)C(=O)Oc1ccc2c3c(c(=O)oc2c1)CCC3 (stereo not given) | -28.7% (inactive) |  |
| Cc1cccc(N2CCN(C(=O)c3cccc(S(=O)(=O)N4CCc5ccccc5C4)c3)CC2C)c1 (stereo not given) |  | 9.2 µM (active) |
| COc1ccc(NC(=O)CSc2nnc(C3CC3)n2C)cc1S(=O)(=O)N1CCCCC1 | -20.3% (inactive) |  |
| COc1cccc(-c2cc3nc(NCc4ccccc4OC)n(C)c(=O)c3s2)c1 |  | 13 µM (active) |
| O=C(NCc1ccccc1)C1CCCN(c2nc3ccsc3c(=O)s2)C1 (stereo not given) | 2.51% (inactive) |  |
| C/C(=N\NC(=O)c1ccccc1F)c1ccccn1 |  | 3.26 µM (active) |
| CCc1nnc(NC(=O)CSCc2cc(=O)n3cc(C)sc3n2)s1 | -17.7% (inactive) |  |
